# Laboratory results as given in PubChem BioAssay AID651642 (Sanford-Burnham Center for Chemical Genomics, 2012).
# The source made the active and inactive calls.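 How the source made its calls: active means average half-effect concentration of 10 µM or less in every one of the four cell panels; inactive means the rest.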
# System: H9c2
# Assay: protection of cardiomyocytes from stress damage, SAR follow-up, cell-based, panel, H9c2 and HL-1, H2O2, 2-deoxyglucose, ATP luminescence (AID 651642)
# Conditions: H9c2/HL-1 cardiomyocyte 2-deoxyglucose damage, mean of runs, with 2-deoxyglucose
row,SMILES,outcome
1,COc1cc(-c2cc(C(=O)NCC(=O)Nc3cccc(C(C)=O)c3)c3cccc(Cl)c3n2)cc(OC)c1OC,inactive
2,COc1ccc2c(c1OC)C(=O)N1c3ccccc3C(=O)N(Cc3ccccn3)C21 (configuration not stated),inactive
3,COc1ccc2c(c1OC)C(=O)N1c3ccccc3C(=O)N(Cc3ccccc3Cl)C21 (configuration not stated),inactive
4,COc1ccc(NC(=O)CNC(=O)c2cc(-c3cc(OC)c(OC)c(OC)c3)nc3ccccc23)cc1,inactive
5,COc1cc(-c2cc(C(=O)Nc3cccc(C(=O)O)c3)c3ccccc3n2)cc(OC)c1OC,inactive
6,COc1ccc2c(c1OC)C(=O)N1c3ccccc3C(=O)N(Cc3cccc(Cl)c3Cl)C21 (configuration not stated),active
7,CCOC(=O)c1cccc(NC(=O)c2cc(-c3cc(OC)c(OC)c(OC)c3)nc3ccc(OC)cc23)c1,inactive
8,COc1cc(-c2cc(C(=O)Nc3cccc(C(C)=O)c3)c3cc(C)ccc3n2)cc(OC)c1OC,inactive
9,COc1cc(-c2cc(C(=O)Nc3cccc(C(C)=O)c3)c3ccccc3n2)cc(OC)c1OC,inactive
10,COc1ccc2c(c1OC)C(=O)N1c3ccccc3C(=O)N(Cc3cccc(C)c3)C21 (configuration not stated),inactive
11,COc1cc(-c2cc(C(=O)Nc3cccc(C(=O)NCc4ccccc4)c3)c3ccccc3n2)cc(OC)c1OC,active
12,COc1cc(-c2cc(C(=O)Nc3cccc(C(C)=O)c3)c3cccc(Cl)c3n2)cc(OC)c1OC,inactive
13,COc1ccc2nc(-c3cc(OC)c(OC)c(OC)c3)cc(C(=O)Nc3cccc(C(C)=O)c3)c2c1,inactive
14,COc1cc(-c2cc(C(=O)Nc3cccc(C(=O)N4CCOCC4)c3)c3ccccc3n2)cc(OC)c1OC,inactive
15,CCOC(=O)c1ccccc1NC(=O)c1cc(-c2cc(OC)c(OC)c(OC)c2)nc2ccccc12,inactive
16,CCOC(=O)c1cccc(NC(=O)c2cc(-c3cc(OC)c(OC)c(OC)c3)nc3ccc(Cl)cc23)c1,inactive

row,SMILES,outcome
1,CCOC(=O)c1ccc(NC(=O)c2cc(-c3cc(OC)c(OC)c(OC)c3)nc3ccccc23)cc1,inactive
2,COc1cc(-c2cc(C(=O)NCC(=O)Nc3cccc(C(C)=O)c3)c3cc(F)ccc3n2)cc(OC)c1OC,active
3,CCNC(=O)c1cccc(NC(=O)c2cc(-c3cc(OC)c(OC)c(OC)c3)nc3ccccc23)c1,inactive
4,CCOC(=O)c1cccc(NC(=O)CNC(=O)c2cc(-c3cc(OC)c(OC)c(OC)c3)nc3ccccc23)c1,inactive
5,COc1ccc2c(c1OC)C(=O)N1c3ccccc3C(=O)N(Cc3ccccc3Br)C21 (configuration not stated),inactive
6,CCOC(=O)c1cccc(NC(=O)CNC(=O)c2cc(-c3cc(OC)c(OC)c(OC)c3)nc3ccc(F)cc23)c1,active
7,COc1cc(-c2cc(C(=O)Nc3cccc(C(=O)NC4CC4)c3)c3ccccc3n2)cc(OC)c1OC,inactive
8,COc1cc(-c2cc(C(=O)NCC(=O)Nc3cccc(C(C)=O)c3)c3ccccc3n2)cc(OC)c1OC,active
9,COc1cc(-c2cc(C(=O)Nc3cccc(C#N)c3)c3ccccc3n2)cc(OC)c1OC,inactive
10,COc1ccc2c(c1OC)C(=O)N1c3ccccc3C(=O)N(Cc3ccccc3C)C21 (configuration not stated),inactive
11,CCOC(=O)c1cccc(NC(=O)c2cc(-c3cc(OC)c(OC)c(OC)c3)nc3ccc(F)cc23)c1,inactive
12,COc1ccc2c(c1OC)C(=O)N1c3ccccc3C(=O)N(Cc3ccc(C)cc3)C21 (configuration not stated),inactive
13,CCOC(=O)c1cccc(NC(=O)CNC(=O)c2cc(-c3cc(OC)c(OC)c(OC)c3)nc3ccc(C)cc23)c1,active
14,COc1cc(-c2cc(C(=O)NCC(=O)Nc3cccc(C(C)=O)c3)c3cc(Br)ccc3n2)cc(OC)c1OC,active
15,CCOC(=O)c1cccc(NC(=O)c2cc(-c3cc(OC)c(OC)c(OC)c3)nc3ccc(Br)cc23)c1,inactive
16,CCOC(=O)c1cccc(NC(=O)CNC(=O)c2cc(-c3cc(OC)c(OC)c(OC)c3)nc3ccc(OC)cc23)c1,active
